According to PubChem BioAssay (Tox21):
Where “and” joins values, the source holds several entries; their conditions need not be identical. Identical values can stand only once. Inconclusive results are not listed. A call without a number means that no potency is given here. More than one record can exist for a structure, and the calls need not agree. Calls of active or inactive are those of the source. Unless noted, the call rests on the fitted dose curve; in most records, active means well fitted curve in the direction sought with a large enough effect in the repeat runs; inconclusive means weak or mixed curves; inactive means no such curve, though single readings can be large; an effect the other way counts as inactive or inconclusive.

Key:
[1] = A CellTox Green Cytotoxicity Assay to monitor cytotoxicity in HepG2 cells - 8 hour (AID 1224890); further: nearly all actives have a fitted effect of over 45% in size; further: potency means the concentration at half of the fitted maximal effect
Procedure, shortened: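 HepG2 cells, 600/well, preincubated 5 h with CellTox Green dye, then exposed to Tox21 compounds in DMSO at 37 C for up to 40 h. Dead-cell DNA fluorescence read at the indicated time point.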

[2] = qHTS assay to identify small molecule antagonists of the androgen receptor (AR) signaling pathway using the MDA cell line in the presence of 0.5 nM R1881 - cell viability counter screen (AID 1259242); further: nearly all actives have a fitted effect of over 45% in size; further: potency means the concentration at half of the fitted maximal effect
Procedure, shortened: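 MDA-kb2 cells (MMTV-luciferase, AR/GR responsive) were treated with compounds plus 0.5 nM R1881 (final) for 16 hr at 37C, 0% CO2. Viability was then read in the same wells as live-cell protease fluorescence (CellTiter-Fluor, 30 min).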

[3] = molecular target: Androgen receptor (Homo sapiens) (UniProt P10275); assay: qHTS assay to identify small molecule antagonists of the androgen receptor (AR) signaling pathway using the MDA cell line in the presence of 0.5 nM R1881 (AID 1259243); further: nearly all actives have a fitted effect of over 50% in size
Procedure, shortened: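 MDA-kb2 cells (MMTV-luciferase, responsive to AR and GR) at 3,000/well, rested 5 h at 37C, 0% CO2, then given compounds plus 0.5 nM R1881 (final) for 16 hr. Luciferase read with ONE-Glo after 30 min at room temperature.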

[4] = molecular target: Estrogen receptor (Homo sapiens) (UniProt P03372); assay: qHTS assay to identify small molecule antagonists of the estrogen receptor alpha (ER-alpha) signaling pathway using the BG1 cell line in the presence of 0.1 nM 17-beta-estradiol (AID 1259244); further: nearly all actives have a fitted effect of over 50% in size
Procedure, shortened: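 VM7Luc4E2 cells (endogenous full-length ER-alpha, 4×ERE-luciferase), kept 5 days in phenol red-free, charcoal-stripped FBS medium; 4,000 cells/well. Compounds added with 0.1 nM (final) 17beta-estradiol, 22 hr at 37C; luminescence read with ONE-Glo after 30 min.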

[5] = qHTS assay to identify small molecule HDAC inhibitors (AID 1259364); further: nearly all actives have a fitted effect of over 45% in size; further: potency means the concentration at half of the fitted maximal effect
Procedure, shortened: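 Wild-type HCT-116 cells, plated overnight at 37 C, exposed to compounds 2 hr at 37 C; luminogenic HDAC-Glo substrate then added 30 min at room temperature. Luminescence reports relative endogenous class I/II HDAC activity.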

[6] = qHTS assay to identify small molecule HDAC inhibitors - cell viability counter screen (AID 1259365); further: series mostly up to about 92 µM; nearly all actives have a fitted effect of over 50% in size
Procedure, shortened: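 Following a 2hr exposure of overnight-plated wild-type HCT-116 cells to DMSO-delivered compounds, CellTiter-Glo was added and luminescence recorded after 30min at room temperature.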

[7] = qHTS assay to identify small molecule agonists of the sonic hedgehog signaling (Shh) pathway - cell viability counter screen (AID 1259366); further: nearly all actives have a fitted effect of over 50% in size; further: potency means the concentration at half of the fitted maximal effect
Procedure, shortened: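 After a 4hr attachment at 37C, NIH/3T3 cells bearing an integrated Gli1-driven luciferase reporter were dosed with compounds. Treatment lasted 24hr, with the final hour including CellTiter-Fluor for a fluorescence viability measurement.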

[8] = qHTS assay to identify small molecule agonists of the sonic hedgehog signaling (Shh) pathway (AID 1259368; calls by dose curve;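 further: NIH/3T3-derived 3T3Gli1-Luc cells carrying a stable Gli1-driven firefly luciferase reporter; series mostly up to about 92 µM; nearly all actives have a fitted effect of over 15% in size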)
Procedure, shortened: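 NIH/3T3-derived 3T3Gli1-Luc cells with stably integrated Gli1-driven firefly luciferase, 2,000 cells/well, compounds added after 4 hr. Incubated 24 hr at 37C, 5% CO2; luminescence read after 30 min with luciferase reagent at room temperature.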

[9] = qHTS assay to identify small molecule antagonists of the sonic hedgehog signaling (Shh) pathway (AID 1259369; calls by dose curve; further: nearly all actives have a fitted effect of over 45% in size; further: potency means the concentration at half of the fitted maximal effect)
Procedure, shortened: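 NIH/3T3-derived Gli1-Luc reporter cells plated 4 h, dosed with compound, then stimulated with conditioned medium for 24 h at 37 C. Firefly luciferase luminescence read after 30 min with detection reagent at room temperature.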

[10] = qHTS assay to identify small molecule agonists of the estrogen receptor beta (ER-beta) signaling pathway - cell viability counter screen (AID 1259380); further: nearly all actives have a fitted effect of over 30% in size; further: potency means the concentration at half of the fitted maximal effect
Procedure, shortened: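 ER-beta-UAS-bla HEK293T cells in medium with 2% charcoal-stripped FBS, pre-incubated 6 hr, then treated 16 hr at 37C. Cytotoxicity read in the same wells by CellTiter-Glo luminescence after 30 min at room temperature.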

[11] = molecular target: Androgen receptor (Homo sapiens) (UniProt P10275); assay: qHTS assay to identify small molecule agonists of the androgen receptor (AR) signaling pathway in the presence of an antagonist (AID 1259381; calls by dose curve; further: nearly all actives have a fitted effect of over 15% in size)
Procedure, shortened: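 MDA-kb2 cells carrying MMTV-luciferase (AR/GR responsive), 3,000 cells/well, co-treated with 3.0 uM nilutamide final. Compounds at 15 concentrations, 16 hr at 37C without CO2. Luciferase luminescence read after 30 min with ONE-Glo.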

[12] = qHTS assay to identify small molecule antagonists of the estrogen receptor beta (ER-beta) signaling pathway - cell viability counter screen (AID 1259382); further: nearly all actives have a fitted effect of over 55% in size; further: potency means the concentration at half of the fitted maximal effect
Procedure, shortened: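 ER-beta-UAS-bla HEK293T cells in 2% charcoal-stripped FBS medium, treated with compound plus 1 nM 17-beta-estradiol for 16 h at 37C. Viability read by CellTiter-Glo luminescence after 30 min at room temperature in the same wells.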

[13] = molecular target: Estrogen receptor (Homo sapiens) (UniProt P03372); assay: qHTS assay to identify small molecule agonists of the estrogen receptor alpha (ER-alpha) signaling pathway in the presence of an antagonist (AID 1259383; calls by dose curve; further: top concentration of the series differs between compounds; nearly all actives have a fitted effect of over 15% in size)
Procedure, shortened: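 VM7Luc4E2 cells express endogenous full-length ER-alpha with an ERE-luciferase reporter and were hormone-deprived for 5 days. Compounds at 15 concentrations were added with 10.0nM ICI-182,780 for 22hr at 37C. Luminescence was read with ONE-Glo.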

[14] = qHTS assay to identify small molecule antagonists of the estrogen receptor alpha (ER-alpha) signaling pathway using the BG1 cell line in the presence of 0.1 nM 17-beta-estradiol - cell viability counter screen (AID 1259241); further: nearly all actives have a fitted effect of over 40% in size; further: potency means the concentration at half of the fitted maximal effect
Procedure, shortened: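 Measures cytotoxicity alongside the ER-alpha antagonist readout: VM7Luc4E2 cells, charcoal-stripped serum, 0.1 nM 17beta-estradiol final, 22 hr compound incubation at 37C, CellTiter-Fluor fluorescence.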

[15] = qHTS assay to identify small molecule agonists of the androgen receptor (AR) signaling pathway in the presence of an antagonist - cell viability counter screen (AID 1259379); further: nearly all actives have a fitted effect of over 25% in size; further: potency means the concentration at half of the fitted maximal effect
Procedure, shortened: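 MDA-kb2 cells (MMTV-luciferase, AR/GR), 3,000/well, 5 h attachment, then 3.0 µM nilutamide (final) and compounds at 15 concentrations. Viability by CellTiter-Fluor fluorescence after 16 h at 37 °C, 0% CO2, in the reporter wells.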

[16] = qHTS assay to identify small molecule agonists or antagonists of the thyroid stimulating hormone receptor (TSHR) signaling pathway - wild type cell line counter screen (AID 1259384; calls by dose curve)
Procedure, shortened: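 Counter screen in untransfected Hek293: compounds (15-point titration, triplicate) plus phosphodiesterase inhibitor Ro20-1724 added after 18 h plating; 30 min RT. Intracellular cAMP via competitive d2/cryptate immunoassay, 1 h incubation.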

[17] = qHTS assay to identify small molecule phospholipidosis (PLD) inducers (AID 1259344; active means well fitted curve in the direction sought with a large enough effect; an effect the other way counts as inactive or inconclusive; further: potency means the concentration at half of the fitted maximal effect)
Procedure, shortened: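 Fluorescent phospholipid staining (LipidTOX Red) measured by automated microscopy in fixed HepG2 cells after 24 h treatment; nuclei counterstained with Hoechst 33342; amiodarone as reference inducer.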

[18] = qHTS assay to identify small molecule antagonists of the sonic hedgehog signaling (Shh) pathway - cell viability counter screen (AID 1259367); further: nearly all actives have a fitted effect of over 55% in size
Procedure, shortened: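 Using CellTiter-Fluor, viability of Gli1-Luc reporter 3T3 cells is read by fluorescence in the wells used for the Shh luciferase assay. Treatment lasts 23 hr with conditioned medium, then reagent 1 hr at 37C.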

[19] = molecular target: Estrogen receptor beta (Homo sapiens) (UniProt Q92731); assay: qHTS assay to identify small molecule agonists of the estrogen receptor beta (ER-beta) signaling pathway (AID 1259377; active means well fitted activation curve with a large enough effect in the signal ratio in the repeat runs, not every such curve was filed as active; the % refers to the signal ratio)
Procedure, shortened: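 In HEK293T cells bearing a UAS-beta-lactamase reporter under ER-beta control, DMSO-delivered compounds were incubated for 16 hr at 37C. Activity was detected as fluorescence 2 hours after LiveBLAzer B/G FRET substrate addition.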

[20] = molecular target: Estrogen receptor beta (Homo sapiens) (UniProt Q92731); assay: qHTS assay to identify small molecule antagonists of the estrogen receptor beta (ER-beta) signaling pathway (AID 1259378; active means well fitted inhibition curve with a large enough effect in the signal ratio in the repeat runs, not every such curve was filed as active; the % refers to the signal ratio)
Procedure, shortened: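 Antagonist mode: compounds added to beta-lactamase reporter HEK293T ER-beta-UAS cells stimulated with E2 (1nM final), 16 hr at 37C. LiveBLAzer B/G FRET substrate, 2 hours room temperature, fluorescence read-out.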

Estrogen receptor beta (Homo sapiens), sequence (Q92731 whole entry, looked up): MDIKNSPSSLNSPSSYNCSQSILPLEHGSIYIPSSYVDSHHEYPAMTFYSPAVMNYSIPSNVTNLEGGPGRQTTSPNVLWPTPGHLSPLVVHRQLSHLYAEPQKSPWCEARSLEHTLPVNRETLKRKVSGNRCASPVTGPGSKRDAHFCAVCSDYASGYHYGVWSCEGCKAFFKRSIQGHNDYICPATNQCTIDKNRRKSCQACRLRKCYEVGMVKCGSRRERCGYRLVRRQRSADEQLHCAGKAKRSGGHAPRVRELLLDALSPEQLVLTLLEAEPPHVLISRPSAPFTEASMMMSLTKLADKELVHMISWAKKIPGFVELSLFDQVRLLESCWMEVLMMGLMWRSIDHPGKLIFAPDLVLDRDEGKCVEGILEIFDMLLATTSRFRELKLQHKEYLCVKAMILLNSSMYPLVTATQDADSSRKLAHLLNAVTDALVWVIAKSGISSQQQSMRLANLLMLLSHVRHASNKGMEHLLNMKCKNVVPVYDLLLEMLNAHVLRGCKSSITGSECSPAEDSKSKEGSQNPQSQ
Androgen receptor (Homo sapiens), sequence (P10275 whole entry, looked up): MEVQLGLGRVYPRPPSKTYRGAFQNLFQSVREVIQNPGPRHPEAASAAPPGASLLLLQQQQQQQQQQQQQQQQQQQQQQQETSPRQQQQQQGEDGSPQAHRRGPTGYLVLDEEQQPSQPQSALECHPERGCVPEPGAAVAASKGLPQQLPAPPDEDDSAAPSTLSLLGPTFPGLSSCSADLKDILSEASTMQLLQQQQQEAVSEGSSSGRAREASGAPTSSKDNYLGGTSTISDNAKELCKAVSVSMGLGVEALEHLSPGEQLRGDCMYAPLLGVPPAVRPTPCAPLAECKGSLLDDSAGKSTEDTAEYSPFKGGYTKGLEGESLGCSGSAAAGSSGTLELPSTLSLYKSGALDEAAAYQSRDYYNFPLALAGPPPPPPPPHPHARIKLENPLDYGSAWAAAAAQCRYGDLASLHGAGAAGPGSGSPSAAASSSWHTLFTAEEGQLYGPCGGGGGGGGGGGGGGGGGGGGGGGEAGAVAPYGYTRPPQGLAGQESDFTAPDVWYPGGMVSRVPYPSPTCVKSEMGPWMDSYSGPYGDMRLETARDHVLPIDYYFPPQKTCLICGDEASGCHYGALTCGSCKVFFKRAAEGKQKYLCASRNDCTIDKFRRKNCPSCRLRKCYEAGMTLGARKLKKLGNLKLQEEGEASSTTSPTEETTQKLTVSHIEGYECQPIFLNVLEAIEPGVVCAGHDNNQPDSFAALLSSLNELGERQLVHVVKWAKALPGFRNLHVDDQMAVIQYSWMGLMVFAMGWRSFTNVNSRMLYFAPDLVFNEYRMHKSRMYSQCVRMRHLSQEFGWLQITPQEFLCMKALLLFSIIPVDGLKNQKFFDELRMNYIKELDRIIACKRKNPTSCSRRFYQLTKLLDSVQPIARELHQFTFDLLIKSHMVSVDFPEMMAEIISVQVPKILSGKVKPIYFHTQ
Estrogen receptor (Homo sapiens), sequence (P03372 whole entry, looked up): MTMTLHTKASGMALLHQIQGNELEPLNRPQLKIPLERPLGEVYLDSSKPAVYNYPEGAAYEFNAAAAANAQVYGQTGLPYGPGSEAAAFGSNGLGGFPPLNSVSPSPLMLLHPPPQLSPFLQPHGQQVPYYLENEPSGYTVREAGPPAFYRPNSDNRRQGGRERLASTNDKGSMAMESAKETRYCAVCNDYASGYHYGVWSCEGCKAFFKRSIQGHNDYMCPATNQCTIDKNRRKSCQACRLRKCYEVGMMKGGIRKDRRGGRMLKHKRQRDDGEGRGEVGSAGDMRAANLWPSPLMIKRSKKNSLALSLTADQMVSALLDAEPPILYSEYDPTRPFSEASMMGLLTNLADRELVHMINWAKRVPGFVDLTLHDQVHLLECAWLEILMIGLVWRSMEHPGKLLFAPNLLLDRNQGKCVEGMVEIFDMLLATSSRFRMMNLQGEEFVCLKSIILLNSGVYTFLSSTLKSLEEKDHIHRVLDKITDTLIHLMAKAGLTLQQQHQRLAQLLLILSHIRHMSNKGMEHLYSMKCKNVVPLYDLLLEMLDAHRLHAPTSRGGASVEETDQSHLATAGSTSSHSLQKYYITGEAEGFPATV

Row | SMILES | Potency [1] | Potency [2] | Potency [3] | Potency [4] | Potency [5] | Potency [6] | Potency [7] | outcome [8] | Potency [9] | Potency [10] | Potency [11] | Potency [12] | Potency [13] | Potency [14] | Potency [15] | Potency [16] | Potency [17] | Potency [18] | Potency [19] | Potency [20]
1 | COc1cccc(O)c1O | inactive | inactive | inactive | inactive | inactive | inactive | 63.5 µM (active) | inactive | 8.97 µM (active) | 56.6 µM (active) | inactive | inactive | inactive | – | – | – | – | – | – | –
2 | F[B-](F)(F)F | inactive | inactive | – | – | inactive | inactive | inactive | inactive | inactive | inactive and 62 µM (active) | – | inactive | – | inactive | inactive | inactive | – | – | – | –
3 | CCCC[P+](CCCC)(CCCC)CCCC | inactive | inactive | – | – | inactive | inactive | inactive | inactive | inactive | – | – | inactive | – | inactive | 60.9 µM (active) and 62.3 µM (active) and 61.1 µM (active) | inactive | – | – | – | –
4 | CCCCC(CC)C(=O)O (centres undefined) | inactive | inactive | – | – | inactive | inactive | inactive | inactive | inactive | inactive | – | inactive | – | inactive | inactive | inactive | – | – | – | –
5 | Nc1ccc(O)c([N+](=O)[O-])c1 | inactive | – | – | – | – | inactive | 43.3 µM (active) | inactive | 13.5 µM (active) | – | – | inactive | inactive | – | 27.3 µM (active) | – | inactive | – | – | –
6 | CN[C@H]1CC[C@@H](c2ccc(Cl)c(Cl)c2)c2ccccc21 | – | – | – | – | inactive | – | inactive | inactive | 18.8 µM (active) | 29.8 µM (active) | – | 18.8 µM (active) | inactive | inactive | inactive | inactive | 2.82 µM (active) | inactive | – | –
7 | O=C(Nc1ncc([N+](=O)[O-])s1)c1cccs1 | inactive | – | – | inactive | 0.422 µM (active) | – | inactive | – | inactive | – | inactive | – | – | – | 26.6 µM (active) | inactive | inactive | – | – | –
8 | Nc1ccc([N+](=O)[O-])cc1O | inactive | – | – | inactive | – | inactive | 30.6 µM (active) | inactive | – | – | – | inactive | – | 61.1 µM (active) | 30.6 µM (active) | – | inactive | – | – | –
9 | CN1CCC[C@H]1c1cccnc1 | inactive | inactive | – | – | inactive | inactive | inactive | inactive | inactive | inactive | – | inactive | – | inactive | inactive | – | – | inactive | – | –
10 | CC(C)c1c(C(=O)Nc2ccccc2)c(-c2ccccc2)c(-c2ccc(F)cc2)n1CC[C@@H](O)C[C@@H](O)CC(=O)O | inactive | inactive | – | – | inactive | inactive | inactive | inactive | inactive | 11.7 µM (active) and 25.5 µM (active) | – | 13.2 µM (active) and 32.1 µM (active) | – | inactive | inactive | inactive | inactive | – | – | –
11 | CCCCCCCCCCCC[N+](C)(C)Cc1ccccc1 | 53.9 µM (active) and 47.4 µM (active) and 23.9 µM (active) | 47.6 µM (active) and 37.4 µM (active) and 13.3 µM (active) | – | – | inactive | inactive | 53.4 µM (active) and 52.8 µM (active) and 16.8 µM (active) | inactive | 2.13 µM (active) and 419 nM (active) and 3.76 µM (active) | 30 µM (active) and 29.7 µM (active) and 10.6 µM (active) | – | 26.8 µM (active) and 37.4 µM (active) and 11.9 µM (active) | – | inactive | 23.9 µM (active) and 33.3 µM (active) and 26.6 µM (active) | inactive | inactive | – | – | –
12 | CN(C)C(=S)SC(=S)N(C)C | inactive | 2.5 µM (active) and 1.72 µM (active) and 3.35 µM (active) | – | – | inactive | inactive | 3.14 µM (active) and 545 nM (active) and 2.11 µM (active) | inactive | 280 nM (active) and 109 nM (active) and 2.66 µM (active) | 1.25 µM (active) and 2.17 µM (active) and 1.06 µM (active) | – | 1.37 µM (active) and 1.88 µM (active) | – | 2.5 µM (active) and 5.45 µM (active) and 3.76 µM (active) | 3.96 µM (active) and inactive | inactive | inactive | – | – | –
13 | COc1ccc(OC(F)(F)F)cc1CN[C@H]1CCCN[C@H]1c1ccccc1 | – | 48.6 µM (active) | – | – | inactive | inactive | 48.6 µM (active) | inactive | 10.9 µM (active) | 34.4 µM (active) | – | 30.6 µM (active) | inactive | – | 48.6 µM (active) | inactive | – | – | – | –
14 | OC[C@H]1O[C@H](O[C@]2(CCl)O[C@H](CCl)[C@@H](O)[C@@H]2O)[C@H](O)[C@@H](O)[C@H]1Cl | inactive | inactive | – | – | inactive | inactive | inactive | inactive | inactive | inactive | – | inactive | – | inactive | inactive | inactive | – | inactive | inactive | inactive
